High-throughput results from PubChem.
AMA1 RON2 block = qHTS for Inhibitors of AMA1-RON; Towards Development of Antimalarial Drug Lead: Primary Screen; 360,000 compounds, 0.2% hits; AlphaScreen AMA1-biotinylated RON2 peptide binding; Potency, µM (highest dose often 58.2 µM), without a hit: at the top dose activity change, negative = inhibition, usual class: inhibitors; Plasmodium falciparum AMA1 (3D7) - RON2 peptide interaction;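 further: 0% = vehicle wells and -100% = peptide control; nearly all actives have a fitted effect of over 45% in size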
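AMA1 (3D7) with his tag at 25 nM final met compounds first, then biotinylated RON2 peptide at 25 nM; detection used donor plus acceptor beads, 10 µg/mL apiece, read by AlphaScreen after 30 min at room temperature.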
Pf growth 96h = Primary qHTS for delayed death inhibitors of the malarial parasite plastid, 96 hour incubation. P. falciparum luciferase reporter growth, 96 h. Potency, µM (highest dose often 28.7 µM), inactives show at the highest dose activity change, negative = inhibition, actives largely listed as inhibitors. 320,000 compounds, 6.9% hits
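Cell-based qHTS: luciferase-tagged P. falciparum in erythrocytes (2% hematocrit, 0.05% parasitemia final) incubated with compounds for 96 hours, 37 C, 5% CO2; luciferase detection reagent then added and luminescence measured.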
HCV inhibitor = qHTS Assay for Inhibitors of Hepatitis C Virus (HCV) | 340,000 compounds, 3.4% hits | Potency, µM (highest dose often 41.8 µM), for the others: at the top dose activity change, negative = inhibition, hits mostly inhibitors | Huh7.5.1 HCVcc-Cre infection, luciferase reporter, 44 h
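Cells (1,000/well) were plated 4 h before compound, then infected with HCVcc-Cre virus (~0.5 moi). After 44 h further culture, infection was read as luciferase luminescence following a 15 min substrate incubation at room temperature.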
Pf growth 48h = Primary qHTS for delayed death inhibitors of the malarial parasite plastid, 48 hour incubation; Potency, µM (highest dose often 28.7 µM), for the others: top-dose activity change, negative = inhibition, most hits filed as inhibitors; 310,000 compounds, 5.9% hits; AID 504832, 2011; P. falciparum luciferase growth in erythrocytes, 48 h
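Cell-based growth assay: transgenic P. falciparum expressing firefly luciferase, cultured in red cells within RPMI 1640 containing 0.5% w/v Albumax, 24 mM bicarbonate and gentamycin. A drop in luciferase activity indicates inhibition.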
* marks the source's active call; other numbers are inactive results; ? = inconclusive; / = no result given; [ ] = dose if it differs, or a comment. A selection: hits, their analogues and other compounds. The true share with any hit is near 11%. The call rests on the fitted dose curve; in most records, active means well fitted curve in the direction sought with a large enough effect; inconclusive means small, poorly fitted or top-dose-only effect, or another doubt; inactive means no such curve, though single readings can be large; an effect the other way counts as inactive or inconclusive. Unless noted, on the % scale 0 is the no-effect control and ±100 the full control effect; potency means the concentration at half of the fitted maximal effect.

SMILES	AMA1 RON2 block	Pf growth 96h	HCV inhibitor	Pf growth 48h
O=S(=O)(NCC(c1ccco1)N1CCCCC1)c1cccc(C(F)(F)F)c1 (stereo not drawn)	-3.2%	7.38µM*	?	?
O=C(NCCNc1ccc([N+](=O)[O-])cc1)c1ccc(Cl)cc1	-17.0%	30.5%	-32.4%	?
Cc1cccc(CC(=O)NCC2CCCCC2)c1	12.8%	?	9.4%	33.9%
COc1cc2c(cc1OC)C(C)N(C(=O)Nc1ccc(F)cc1)CC2 (stereo not drawn)	-1.5%	-22.8%	-25.9%	-21.0%
COc1ccc(Cl)c2sc(N(CCN(C)C)C(=O)C3=COCCO3)nc12	4.2%	/	9.7%	/
CC1(C)CN=C(N(Cc2ccccc2)C(=O)Nc2ccccc2)S1	9.8%	95.9%	16.4%	139.3%
O=C(c1cc2c(=O)n3ccccc3nc2s1)N1CCN(Cc2ccc3c(c2)OCO3)CC1	11.9%	6.57µM*	-7.6%	-12.0%
CCCCSCCCNC(=O)c1cn(C)c2ccc(S(=O)(=O)N3CCCC3)cc2c1=O	-7.7%	10.4µM*	0.0%	?
COc1cccc(CNC(=O)COC(=O)c2nc(Cl)c(Cl)c(Cl)c2Cl)c1	-6.0%[11.6 µM]	-3.5%	?	-16.8%
Cc1ccc(C(Sc2ccccc2)C(Cn2cncn2)C(=O)c2ccccc2)cc1 (stereo not drawn)	-3.2%	9.28µM*	?	/
COc1cc(/C=N/NC(=O)c2nnn(-c3nonc3N)c2C(C)C)ccc1OCc1ccccc1	-0.1%	9.28µM*	14.1µM*	?
CC(C)OC(=O)CSc1nnc2c3ccccc3n(C)c2n1	-2.5%	-11.3%	19.6%	8.8%
Cn1c(=O)n(CC(N)=O)c(=O)c2c1nc(Br)n2Cc1ccccc1	-2.0%	2.08µM*	-5.8%	0.2%
Cc1ccc(S(=O)(=O)N(C)C)cc1NC(=O)Nc1ccccc1	-8.6%	16.8%	-1.8%	4.15µM*
CCOC(=O)N1CCN(C2=C(NS(=O)(=O)c3ccc(NC(C)=O)cc3)C(=O)c3ccccc3C2=O)CC1	-26.2%	9.28µM*	-29.1%	?
Cc1ccc(S(=O)(=O)N(C)CCCC(=O)N2CCN(c3ccccn3)CC2)cc1	-13.2%	/	?	13.1µM*
Cc1nc(NCc2cccnc2)c2c3c(sc2n1)CCCC3	-7.5%	-52.5%	7.08µM*	?
O=C(Cc1ccc(NC(=O)C2CCCN(C(=O)CCc3ccccc3)C2)cc1)Nc1cccc(C(=O)N2CCCC2)c1 (stereo not drawn)	-4.3%	/	-21.9%[8.37 µM]	/
CCOC(=O)C1=C(COC(=O)c2cc(S(=O)(=O)N3CCOCC3)ccc2F)NC(=O)NC1C (stereo not drawn)	-11.7%[11.6 µM]	/	-2.8%	/
Cc1cc2cc(C(c3nnnn3C3CCCC3)N(Cc3cccnc3)Cc3ccco3)c(=O)[nH]c2cc1C (stereo not drawn)	23.1%	2.33µM*	-8.0%	/
Cn1c(Br)nc2c1c(=O)n(Cc1ccccc1)c(=O)n2C	0.9%	-14.8%	6.8%	-13.9%
CCN(CC)CCNC(=S)Nc1ccc2nc(N3CCN(C)CC3)cc(C)c2c1	3.9%	-4.0%	?	10.4µM*
Cc1ccnc(SCC(=O)c2cc3ccccc3o2)n1	11.4%	8.4%	-9.3%	0.2%
O=C(NCCCN1CCN(c2cccc(Cl)c2)CC1)c1nc(-c2ccncc2)no1	26.7%	5.1%	?	6.57µM*
COc1ccc(C2=NOC(c3nnc(-c4ccccc4)o3)C2)cc1 (stereo not drawn)	58.1%	/	7.3%	/
SMILES	AMA1 RON2 block	Pf growth 96h	HCV inhibitor	Pf growth 48h
O=C(NC1CCCCC1)C1c2ccccc2OCC(=O)N1CCc1c[nH]c2ccccc12 (stereo not drawn)	38.8%	/	/	/
Cn1ncc([N+](=O)[O-])c1C(=O)Nc1cccc2ccccc12	-10.9%	2.33µM*	-22.9%	16.2%
CCN(CC)C(=O)C1CCCN(c2ccc([N+](=O)[O-])cc2[N+](=O)[O-])C1 (stereo not drawn)	0.0%	3.4%	-14.9%	-4.6%
C#CCOCCOCCOCCNc1nc(N2CCN(C(=O)CCCCCCCCCCNC(=O)[C@H](CCCCN)n3cc(CCO)nn3)CC2)nc(N2CCN(C(=O)CCCCCCCCCCNC(=O)[C@@H]([C@H](C)O)n3cc(C)nn3)CC2)n1	-14.9%	?	-12.8%	0.294µM*
O=C(c1nn2c(C(F)(F)F)cc(-c3ccccc3)nc2c1Cl)N1CCN2CCCC2C1 (stereo not drawn)	-3.5%	?	11.2µM*	?
Cc1ccc(C(=O)Nc2cc(S(=O)(=O)N3CCOCC3)ccc2N2CCCC2)cc1	-4.0%	-21.7%	-14.3%	?
N/C(=N\OC(=O)C(c1ccccc1)c1ccccc1)c1cccnc1	11.0%	10.4µM*	12.7%	?
Cc1nc2ccccc2c(=O)n1-c1ccc(F)c(NS(=O)(=O)c2ccccc2F)c1	12.8%	?	5.8%[8.37 µM]	-10.0%
COc1cccc(OC)c1C(=O)Nc1cccc(-n2cnnn2)c1	10.7%	5.2%	-1.3%	19.2%
COc1ccc(C(C)(O)c2nc(-c3cccc(C(C)C)c3)cs2)cc1 (stereo not drawn)	-0.5%	/	/	/
N#C/C(=C\c1ccncc1)c1ccccn1	-3.5%	10.4µM*	?	?
Cc1cc(C)cc(C(=O)OCC(=O)NCc2ccco2)c1	-9.9%	/	-10.0%	/
CNc1cc(C(=O)Nc2cccc(OCc3ccccc3)c2)ncn1	0.1%	/	/	/
CCC(=O)Nc1nc2c(OC)ccc(OC)c2s1	-0.4%	-3.5%	11.2µM*	/
Cc1cccc(C2c3[nH]c4ccccc4c3CCN2Cc2cnn(-c3ccc(F)cc3)c2)n1 (stereo not drawn)	-6.2%	22.4%	5.7%	10.4µM*
COc1cc(C(CCN2CCCC(C)C2)c2c(OC)cc(OC)c3c2OC(=O)CC3c2ccc(N(C)C)cc2)cc(OC)c1OC (stereo not drawn)	20µM*	10.4µM*	32.3%	9.28µM*
Cc1ccc(CC(=O)Nc2ccncc2)cc1	5.1%	?	12.6µM*	40.3%
N#CCC(=O)N/N=C/c1cc([N+](=O)[O-])ccc1N1CCCC1	18.4%	?	-10.5%	?
COCCn1c(C)cc(C2=NNC(=NC(C)(C)C)SC2)c1C	15.2%	?	-5.6%	11.7µM*
N#Cc1cn(CCOc2ccc(F)cc2)c2ccccc12	33.1%	61.3%	?	10.4µM*
